# In all, about 360,000 compounds went through this assay and about 6,000 (1.7%) were called active. Another 8% or so got no clear call; they are omitted. Only a selection was taken, and actives are over-represented in it overall. Unmarked numbers belong to inactive results. Calls come from the whole dose curve; as a rule, active = well fitted cell-killing curve with a large enough effect; inconclusive = small, poorly fitted or top-dose-only effect, or effect the other way; inactive = flat fitted curve, though single readings scatter.
# Experiment: qHTS for induction of synthetic lethality in tumor cells producing 2HG: qHTS for the HT-1080-NT fibrosarcoma cell line;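 note: NT is the 2HG producing partner of a matched IDH1 knockdown line; nearly all actives have a fitted effect of over 55% in size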;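 for activity, negative = less viability: 0% = DMSO-treated cells and -100% = media-only wells without cells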
# Details: HT-1080-NT fibrosarcoma viability, CellTiter-Glo ATP luminescence, 48 h; series mostly up to 46.1 µM; activity, negative = less viability: at the top concentration
# Procedure, shortened: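 Toxicity toward the 2HG-producing NT line was scored as %Activity, normalised to DMSO and no-cell wells, from CellTiter-Glo luminescence after 48 hours' treatment.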
# Potency is the fitted concentration of half-maximal effect.
Structure (SMILES),Potency,"activity, negative = less viability"
O=C(NN=Cc1ccccc1)c1ccccc1,–,25.1%
CC1(Cc2ccccc2C#N)C(=O)Nc2ccc(-c3ccc4[nH]ccc4c3)cc21 (stereo unspecified),7.31 µM (active),–
COC(=O)C1=CN(Cc2ccc(OC)c(OC)c2)C=C(C(=O)OC)C1c1cccs1,–,-6.81%
CCn1c(COc2c(C)cccc2C)nnc1SCc1nc2ccccc2c(=O)[nH]1,–,0.882%
CCCCCCN1CCN(C2CN(Cc3cn(CCCCCC)nn3)S(=O)(=O)C2)CC1 (stereo unspecified),–,-28.1%
CCOc1cc(-c2cc(-c3ccc(NC(C)=O)cc3)nc(N)c2C#N)ccc1O,–,-16.4%
O=C(O)CC1(CC(=O)Nc2cccc(C(F)(F)F)c2)CCCC1,–,-9.72%
COc1cccc(OCc2cc(C(=O)N3CCN(C(=O)c4ccco4)CC3)no2)c1,–,6.57%
COc1cccc(CNc2nc(NCc3ccccc3OC)nc3ccsc23)c1,23.1 µM (active),–
Cc1c(C(=O)NCc2ccc(C#N)cc2)sc(=O)n1Cc1ccc(C(=O)N(C)C)cc1,–,5.36%
COc1ccc(C(=O)N[C@H](C(=O)NCc2ccccc2)C(C)C)cc1,–,8.29%
COc1ccc(CCNC(=O)NS(=O)(=O)c2ccc(C)cc2)cc1OC,–,17.1%
CC(=O)c1ccc(OCC(=O)N(C)C2CCS(=O)(=O)C2)cc1 (stereo unspecified),–,14.7%
CCOC(=O)C1=C(c2ccc(OC)cc2)C(=O)c2ccccc2C1=O,5.8 µM (active),–
CCCc1nc2ccccc2n1C(C)C(=O)NC(C)(C)C (stereo unspecified),–,10.5%
CCN(CC)CCn1c2ccc(Cl)cc2c2nc(C)sc21,28.2 µM (active),–
COc1ccc(C(C)C)cc1-c1ccc2nncn2c1,–,2.86%
Cc1cccc(NC(=O)c2nc(S(=O)(=O)Cc3ccccc3)ncc2Cl)c1,6.51 µM (active),–
COCCCn1cc(CN2CC(N(C)C)CS2(=O)=O)nn1 (stereo unspecified),–,23.5%
COc1cc(C(O)c2nc(-c3cnn(C)c3)cs2)ccc1F (stereo unspecified),–,4.84%
Cc1ccc(NC(=O)Cn2nnc(C(=O)NCc3ccco3)c2N)c(C)c1,20.6 µM (active),–
Cc1cccc(C)c1NC(=O)C(c1cccc(F)c1)N1CCN(C)CC1 (stereo unspecified),–,5.7%
CCCOc1ccc(C2NC(=O)NC(c3ccccc3)=C2C(C)=O)cc1OCC (stereo unspecified),–,6.35% [at 9.24 µM]
CCOC(=O)c1cc(-c2sc(NC(=O)c3ccccc3)nc2C)n(-c2ccc(Br)cc2)n1,–,-3.27%
Cc1ccc(CN(C)C[C@@H]2OCc3cnnn3CCCC(=O)N([C@@H](C)CO)C[C@H]2C)cc1,–,-0.921%
Cc1ccc([C@H]2N[C@]3(CCCN(Cc4ccccc4)C3=O)[C@H]3C(=O)N(Cc4ccccc4)C(=O)[C@@H]23)cc1,–,-8.22%

Structure (SMILES),Potency,"activity, negative = less viability"
Oc1ccccc1N1CCN(C(=S)NCc2ccccc2)CC1,–,-2.58%
Cc1ccc(-c2nn(-c3ccccc3)cc2C(=O)Nc2cccc(S(=O)(=O)N3CCOCC3)c2)cc1,–,-0.846%
O=C(NC(=O)c1ccccc1)Nc1ccccc1O,–,-9.01%
O=C(Nc1nnc(SCc2ccccc2Cl)s1)c1cccc([N+](=O)[O-])c1,18.4 µM (active),–
CC1Cc2[nH][nH]c(=O)c2C(C2CCCC2)O1 (stereo unspecified),–,3.75%
COC(=O)[C@]12CCCCC=C1N(Cc1cccc3ccccc13)C(=O)[C@H](CC(=O)N1CCOCC1)C2,–,-14.1%
CC1=NN(c2ccc(Cl)c(C(=O)O)c2)C(=O)/C1=C/c1ccc(-c2ccccc2[N+](=O)[O-])o1,–,-13%
Cc1cccc(C)c1NC(=O)CN1CCN(c2ccc(F)cc2)CC1,–,-0.589%
O=C(Nc1ccccc1)c1ccccc1OCc1ccccc1,–,14.1%
C=CCNc1nc(N)c([N+](=O)[O-])c(NC2CCCCC2)n1,–,0.683%
CC(=O)Nc1cc(-c2ccc(N3CCN(C)CC3)cc2)cn2c(-c3cccc(C(=O)N(C)C)c3)cnc12,–,22.9%
Cc1cc(C)c(S(=O)(=O)NN=C2c3ccccc3[C@H]3Cc4csc[n+]4[C@@H]23)c(C)c1,–,0.106%
CCc1nc2ccc(C(=O)NCCNC(C)=O)cn2c1N(CC)Cc1cccc(Br)c1,–,25.8%
O=C(COC(=O)c1cncc(Br)c1)Nc1ccc(S(=O)(=O)N2CCOCC2)cc1,–,-2.37%
CN(C)CCNC(=O)Nc1cccc(Cl)c1Cl,–,-8.51%
COC(=O)COc1cccc2c(=O)n(CC(=O)NCc3ccccc3)ccc12,2.59 µM (active),–
CN1C(CC(=O)Nc2ccc(Br)cc2)c2ccccc2CC1(C)C (stereo unspecified),18.4 µM (active),–
C[N+](C)(C)CCNC(=O)c1c[nH]c2ccccc12,–,18.4%
O=c1[nH]c(N2CCN(Cc3ccc4c(c3)OCO4)CC2)nc2c1CCCC2,–,15.1%
O=C(NCc1cccnc1)c1ccc2nc([C@@H]3O[C@H](CO)[C@H](O)[C@H](O)[C@H]3O)[nH]c2c1,–,28.8%
C[C@H]1CN([C@@H](C)CO)C(=O)c2cc(-c3ccccc3F)cnc2O[C@H]1CN(C)C(=O)C1CCOCC1,–,0.535%
O=C(c1cc2cc(F)ccc2[nH]1)N1CCN(c2ccc(F)cc2)CC1,–,3.63%
NC(c1csc(NC(=O)Nc2cccc(C(F)(F)F)c2)n1)C1CCCCC1 (stereo unspecified),8.2 µM (active),–
CCN(CC(=O)Nc1ccc(NC(C)=O)cc1)C(=O)C1CC(=O)N(c2ccc3c(c2)OCCO3)C1 (stereo unspecified),–,4.08%
COc1cccc(C(NC(C)=O)c2nc(-c3ccccc3OC)cs2)c1 (stereo unspecified),–,-1.79%
Cc1nc2c(OCc3ccc(Cl)cc3Cl)cccn2c1N(C)CC1CC1,13 µM (active),–

Structure (SMILES),Potency,"activity, negative = less viability"
Fc1cccc(Cc2c(-c3cccc(Cl)c3)nc3ccc(Br)cn23)c1,–,-23.5%
COc1ccc(CN2C(=O)C(CC(=O)NCCN3CCOCC3)CC(C(=O)N(C(C)C)C(C)C)=C2C)cc1 (stereo unspecified),–,1.88%
Cc1cccc(NS(=O)(=O)c2ccc(C)c(C(N)=O)c2)c1,–,4.32%
COc1ccc(C(CC(=O)Nc2ccc(C)cc2)NC(=O)C(F)(F)F)cc1 (stereo unspecified),–,1.15%
O=C1[C@H]2[C@@H](c3ccc(C(F)(F)F)cc3)N[C@]3(CCCN(Cc4ccc(Cl)cc4)C3=O)[C@H]2C(=O)N1Cc1ccccc1,–,-17.1%
CCCCNC(=O)OC1CC2CC1[C@H]1CCCCN1C2=O (stereo partly specified),–,11.3%
Cc1cc(Br)cn2c(Cc3ccccc3C(F)(F)F)c(-c3ccc(Cl)cc3)nc12,–,-3.92%
COc1ccc(-c2c(C)cc3oc(=O)cc(-c4ccccc4)c3c2C)cc1F,–,10.6%
C/C(=N/Nc1ccc(Cl)cc1)c1cnnc(-c2ccccc2)n1,–,12.4%
CCOc1cccc(=O)c2c(C)n(CC3CCCO3)c(C)c12 (stereo unspecified),–,-0.086%
Cc1cc2nc(-c3ccco3)c(Cc3cccc(F)c3)n2c(C)c1Br,20.6 µM (active),–
CN(Cc1ccc(C(F)(F)F)cc1)C(=O)[C@H]1O[C@@H](n2cnc3c(N)ncnc32)[C@H](O)[C@@H]1O,–,1.31%
Cc1ccc(Cn2c(C)c(C(=O)NCc3ccccc3C(F)(F)F)sc2=O)cc1,–,2.27%
CCOC(=O)C1=CC[C@@H](c2ccccc2)N(S(=O)(=O)c2ccc(C)cc2)[C@H]1c1cccc(OC)c1,–,5.72%
N=c1c2c(-c3ccccc3)c(-c3ccccc3)oc2ncn1Cc1ccco1,23.1 µM (active),–
COc1ccc(Cc2nnc(NC(=O)Cc3cccs3)s2)cc1,–,-7.23%
CCCCc1ccc(S(=O)(=O)NC(=O)C2(C)CCN2C(=O)c2ccccc2)cc1 (stereo unspecified),–,8.41%
O=S1(=O)CC(N2CCN(c3ccccn3)CC2)CN1Cc1ccc(F)cc1 (stereo unspecified),–,4.82%
O=C(NCCc1cccc(F)c1)C1CC(O)CN1C(=O)Nc1ccccc1 (stereo unspecified),–,5.15%
CCCS(=O)(=O)NC(=O)C1(C)CCCN(C(=O)c2cc(C)on2)C1 (stereo unspecified),–,23.2%
COc1ccc(CNc2nccs2)cc1,–,-2.05%
CCOC(=O)[C@]12CCCC=C1N(Cc1ccc(Cl)cc1Cl)C(=O)[C@H](CC(=O)N1CCCCC1)C2,–,14.2%
CCOc1ccc(CCN2C(=O)C(=O)N([C@@H](CC(C)C)CN3CCC[C@H]3CN3C(=O)C(=O)NC[C@@H]3Cc3ccccc3)C[C@@H]2CC(C)C)cc1,–,11.6%
Oc1c(C(c2ccccn2)N2CCOCC2)ccc2cccnc12 (stereo unspecified),0.355 µM (active),–
CCCCC[C@H](C)N1C[C@@H](COCc2ccccc2)Oc2cc(N3CCC[C@@H]3CO)ccc2S1(=O)=O,–,2.67%
O=C(O)CC1=C(Nc2ccccc2)C(=O)N(c2ccccc2)C1c1ccc(Cl)cc1 (stereo unspecified),–,5.31%

Structure (SMILES),Potency,"activity, negative = less viability"
COc1cccc(/C=N/Nc2cc(C)nc(-c3ccccc3O)n2)c1O,8.2 µM (active),–
COc1cc2nc(N3CCCN(C)CC3)nc(NC(C)C)c2cc1OC,–,-15.7%
COc1ccc(-c2cc(C(=O)NCCCN3CCOCC3)no2)cc1,–,12.7%
Cc1ccc(Oc2cnn(-c3ccccc3)c(=O)c2Br)cc1,–,-17.5%
O=C(OCc1cn([C@@H]2C[C@H](c3ccc(Cl)cc3)N(Cc3cccs3)C[C@H]2O)nn1)c1ccccc1,–,1.48%
O=C(Cn1c(NCCO)nc2ccccc21)c1ccc(Cl)cc1Cl,20.6 µM (active),–
COc1ccc(C(O)c2nc(-c3ccc(OC)nc3)cs2)cc1 (stereo unspecified),–,1.33%
CC1CN(C(=O)c2cccc(NS(=O)(=O)c3ccc(Br)cc3)c2)CC(C)O1 (stereo unspecified),–,-3.46%
CCOc1ccc(CCN2C(=O)c3cccnc3C2=O)cc1OCC,–,17.8%
COc1ccc(NS(=O)(=O)c2ccc(NC(=O)c3ccc(N(C)S(C)(=O)=O)cc3)cc2)cc1,18.4 µM (active),–
Cc1ccc(S(=O)(=O)N2CCCCC2)cc1NC(=O)CCNC(=O)c1ccccc1Cl,–,5.6%
Cc1nnc(OCC(=O)NCCC2=CCCCC2)c2ccccc12,–,17.4%
CCN1/C(=C/C(=S)Nc2ccccc2)Sc2ccccc21,6.51 µM (active),–
Cc1cccc(C)c1NC(=O)CN(C)C(=O)CCC(=O)c1ccccc1,–,15.1%
CN(NC(=O)c1ccccc1F)c1nc(C(F)(F)F)nc2ccccc12,0.291 µM (active),–
O=C(Nc1nnc([C@H]2C[C@H](O)[C@@H](CO)O2)s1)c1cccc(Cl)c1,–,1.95%
COc1ccc(-c2ccc3[nH]c4c(c3c2)CCN2C[C@H]3[C@H](C)ON(C)[C@H]3C[C@@H]42)cc1,–,-28.4%
CCOC(=O)N1CCN(C(=O)C2CCN(S(=O)(=O)c3cc(Cl)ccc3OCC)CC2)CC1,–,0%
COc1ccc(OC)c(CN2C(=O)CCC2(C)c2nnnn2Cc2ccccc2)c1 (stereo unspecified),–,6.01%
CC(=O)c1nn(-c2ccccc2)c(=Nc2ccccc2)cc1C,–,12.8%
Cc1ccc(S(=O)(=O)N2C[C@H]3C(=O)C[C@@H](c4cccc5ccccc45)N(S(=O)(=O)c4ccc(C)cc4)[C@H]3C[C@H]2c2ccc(Cl)cc2)cc1,–,-0.387%
CCCCNC(=O)C[C@@H]1C[C@@]2(C(=O)OC)CC(C)(C)CC=C2N(Cc2ccco2)C1=O,–,8.85%
CNS(=O)(=O)c1ccc2c(c1)[nH]c(=S)n2C,–,1.17%

# — PubChem BioAssay AID686970 (National Center for Advancing Translational Sciences (NCATS), 2013)
